SMILES strings stand for the structures. “And” between values parts separate entries of the source, which are not always exact repeats. Equal entries are not always repeated. Values without a mark were called inactive.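 Rule for the calls, unless noted: active = compounds whose dose series gives a full or clear partial fitted curve of increased nuclear translocation; inconclusive = weak partial curve or effect only at the top dose; inactive = no dose-dependent translocation response.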 Records with an inconclusive call do not appear.

System in the first experiment: not listed separately
Kind of experiment: Stat Signaling Pathway (AID 446; active = well fitted curve in either direction with a large enough effect, not every such curve was filed as active;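 note: ME-180 cervical cancer cells given 40 pM IL-6 alongside compound; SIE-controlled beta-lactamase reporter measured as 460/530 nm FRET emission ratio; % is set by controls: 0 for no effect and ±100 for the full control effect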). The conditions noted are these: ME-180 SIE beta-lactamase reporter, IL-6 stimulated, 5 h; at 7.69 µM (top of the series) unless noted. Summed up: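 Reporter line: ME-180 cervical carcinoma, SIE-beta-lactamase. Treatment: compound with 40 pM IL-6, 5 hrs, 37 C, in low-serum OPTI-MEM with 10 mM HEPES pH 7.3. Detection: 460/530 nm fluorescence.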
Take `COc1ccc2[nH]cc(CCNc3ncnc4ccc(-c5ccc6c(c5)OCO6)cc34)c2c1`: the activity, negative = inhibition was -24.8%. For `N#Cc1cccc(NC(=O)N2CC[C@@]3(CCCN(C(=O)c4cccc(F)c4)C3)C2)c1`, the activity, negative = inhibition was -2.81%.

Regarding `COc1cccc(-c2cc(NCCc3c[nH]c4ccc(OC)cc34)ncn2)c1`, the activity, negative = inhibition was -5.09%. On to `COc1ccccc1CNc1ncnc2ccc(-c3ccccc3C#N)cc12`, for which the activity, negative = inhibition is -23%. Same read-out and setting: with `Cc1ccccc1-c1ccc2ncnc(N(C)C)c2c1` the figure was -4.62%. As for `O=C(c1ccncc1)N1CCC2(CC1)CCN(c1ccncc1)CC2`, the activity, negative = inhibition was 5.08%. Still for that read-out and setting: with `Cc1[nH]ccc2c1[nH]c1cc(=O)ccc12` the figure was 4.88% [at 17.2 µM]; with `CN(Cc1ccco1)c1ncnc2ccc(-c3ccc4c(c3)OCO4)cc12`, -7.17%; with `O=C(c1cnccn1)N1CCC2(CCCN(Cc3ccncc3)C2)CC1`, 6.38%.

`CC(C)CN1CCCC2(CCN(C(=O)c3ccco3)CC2)C1`: the activity, negative = inhibition is 2.64%. Still for that read-out and setting: with `CC[C@@]12CCCN3CCc4c(n(c5ccccc45)[C@](O)(C(=O)OC)C1)[C@H]32` the figure was 4.76% [at 17.2 µM] and 8.92% [at 17.2 µM]. On the same count and under the same terms, with `N[C@H](Cn1ccc(=O)c(O)c1)C(=O)O` the figure was 3.76% [at 17.2 µM]; with `COc1ccc2[nH]cc(CCNc3ncnc4ccc(-c5ccccc5C#N)cc34)c2c1`, -19.5%. `CC(C)NC(=O)N1CC[C@@]2(CCCN(C(=O)c3ccco3)C2)C1`: the activity, negative = inhibition was 8.1%. Take `CC(=O)Oc1ccccc1C(=O)Oc1ccccc1C(=O)O`: the activity, negative = inhibition is 8.87% [at 17.2 µM].

The target in a further experiment is Glucocorticoid receptor (Homo sapiens) (UniProt P04150). Description: GR-GFP Redistribution (AID 450). Note: potency is the fitted concentration of half-maximal effect. The conditions noted are these: U2OS GR-GFP nuclear translocation, laser cytometry, 2 h.
Chain of Glucocorticoid receptor (Homo sapiens) (P04150 whole entry, looked up): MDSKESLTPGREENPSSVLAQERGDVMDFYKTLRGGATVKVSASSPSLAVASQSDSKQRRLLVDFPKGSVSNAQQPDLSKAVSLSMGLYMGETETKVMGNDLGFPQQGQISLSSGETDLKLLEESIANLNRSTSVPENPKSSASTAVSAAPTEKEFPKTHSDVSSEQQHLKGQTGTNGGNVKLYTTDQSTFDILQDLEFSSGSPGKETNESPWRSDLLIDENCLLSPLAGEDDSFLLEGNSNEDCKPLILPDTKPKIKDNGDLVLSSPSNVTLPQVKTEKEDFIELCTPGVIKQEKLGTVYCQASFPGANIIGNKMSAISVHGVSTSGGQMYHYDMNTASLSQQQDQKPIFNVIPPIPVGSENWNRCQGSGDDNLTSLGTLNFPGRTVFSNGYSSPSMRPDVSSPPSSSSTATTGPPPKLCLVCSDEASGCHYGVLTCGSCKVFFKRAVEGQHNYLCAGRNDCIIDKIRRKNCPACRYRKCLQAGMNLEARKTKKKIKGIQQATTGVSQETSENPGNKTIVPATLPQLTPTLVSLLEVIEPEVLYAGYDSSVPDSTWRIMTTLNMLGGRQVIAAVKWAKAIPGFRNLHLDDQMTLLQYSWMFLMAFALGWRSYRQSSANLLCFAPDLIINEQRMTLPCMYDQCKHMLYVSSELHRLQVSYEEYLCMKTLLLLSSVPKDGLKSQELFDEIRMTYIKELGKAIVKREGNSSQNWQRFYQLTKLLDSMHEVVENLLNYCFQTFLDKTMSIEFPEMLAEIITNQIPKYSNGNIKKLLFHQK
In the case of `CN=C1N[C@H](c2ccccc2)N(c2ccccc2)S1`, the Potency was over 46 µM. For the compound `CCCC[P+](CCCC)(CCCC)Cc1ccc(NC(=O)[C@@H](Cc2ccc3ccccc3c2)NC(=NC2CCCCC2)NC2CCCCC2)cc1`, the Potency was over 46 µM. Consider `COc1cccc(-c2cc(NCCc3c[nH]c4ccc(OC)cc34)ncn2)c1`, for which the Potency was over 46 µM. Take `N#CCCn1c(=O)c(-c2ccc(F)cc2)nc2cnc(Oc3cccc(Cl)c3)nc21`: the Potency is over 9.22 µM. Same read-out and setting: the same measure for `COc1ccccc1CNc1ncnc2ccc(-c3ccccc3C#N)cc12`: over 46 µM; for `Cc1ccccc1-c1ccc2ncnc(N(C)C)c2c1`: over 46 µM. On the same count and under the same terms, the same measure for `N[C@@H](C(=O)O)c1ccc(O)c(C(=O)O)c1`: over 46 µM.

With `O=c1ccc2cc(O)c(O)cc2o1`, the Potency was over 20.6 µM. Same read-out and setting: with `COc1ccc2[nH]cc(CCNc3nc(-c4ccc(C(=O)N(C)C)cc4)nc4ccccc34)c2c1` the figure was over 46 µM; with `Cc1cc(C)c(S(=O)(=O)Nc2ccccc2C(F)(F)F)c(C)c1`, over 46 µM. Same read-out and setting: with `CCCNC(=O)N1N=C(c2ccc(N)cc2)c2cc3c(cc2[C@H]1C)OCO3` the figure was over 46 µM. Same read-out and setting: the same measure for `Cc1[nH]ccc2c1[nH]c1cc(=O)ccc12`: > 20.6 µM and > 46 µM; for `CN(Cc1ccco1)c1ncnc2ccc(-c3ccc4c(c3)OCO4)cc12`: over 46 µM; for `COc1cc2ccc(=O)oc2cc1O`: > 20.6 µM and > 46 µM. For the compound `CCCCCCCNS(=O)(=O)c1cccc2c(Cl)cccc12`, the Potency is over 46 µM. The same measure, in the same setting: the same measure for `CC[C@@]12CCCN3CCc4c(n(c5ccccc45)[C@](O)(C(=O)OC)C1)[C@H]32`: > 20.6 µM and > 46 µM; for `COc1cc2c(cc1OC)C(=O)Cc1ccc3c(c1CN(C)CC2)OCO3`: over 46 µM; for `N[C@H](Cn1ccc(=O)c(O)c1)C(=O)O`: > 20.6 µM and > 46 µM.

In the case of `COc1ccc2[nH]cc(CCNc3ncnc4ccc(-c5ccccc5C#N)cc34)c2c1`, the Potency was over 46 µM. Same read-out and setting: with `CC(=O)Oc1ccccc1C(=O)Oc1ccccc1C(=O)O` the figure was over 20.6 µM.

For the origin of these results see PubChem BioAssay (NCATS).
